Data as given in the supplement of paper PMC6555819.

Key:
Experiment in all cases: PBM binding z-score (relative to random genomic background probes); higher = stronger binding; sequences stand for … in GC…GCGATTGACAGCGTAGAATGAAGG
[1] = tested on: RARb homodimer (NR concentration 270 nM)
Outline: (§1)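 Custom Agilent 4×180K protein-binding microarrays carried double-stranded probes, each with a 34-nt variable region. These regions held direct-repeat seeds, single-nucleotide variants, half-site ablations and random human genomic background sequences. Ligand-free nuclear receptor dimers were incubated on the arrays for 1 h, antibodies against each partner (one per run) detected binding, and scanned fluorescence was regression-normalized. Binding z-scores take the random background probes as reference.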

[2] = tested on: RARg:RXRa (NR concentration 270 nM, RXRa partner concentration 90 nM)
Outline: as §1

[3] = tested on: RARg homodimer (NR concentration 270 nM)
Outline: as §1

[4] = tested on: RXRa DBDmut IVT, anti-RXR (DBD mutation: RXRa K156A/R161A, NR concentration 90 nM)
Outline: as §1

[5] = tested on: RXRa homodimer (NR concentration 180 nM)
Outline: as §1

[6] = tested on: THRa:RXRa (NR concentration 90 nM, RXRa partner concentration 90 nM)
Outline: as §1

[7] = tested on: THRa homodimer (NR concentration 90 nM)
Outline: as §1

[8] = tested on: VDR homodimer (NR concentration 270 nM)
Outline: as §1

| Sequence | PBM binding z-score [1] | PBM binding z-score [2] | PBM binding z-score [3] | PBM binding z-score [4] | PBM binding z-score [5] | PBM binding z-score [6] | PBM binding z-score [7] | PBM binding z-score [8] |
| --- | --- | --- | --- | --- | --- | --- | --- | --- |
| TCTTGTAGATCAACAGTAGGTTAAGAAAGATCGA | -0.123 | 0.314 | 0.0764 | 0.88 | 0.463 | 0.12 | -0.482 | -0.281 |
| CTCGAAAGGTCGGTTGAGGTGAGCATACGGATAA | 2.57 | 3.04 | 2.99 | 0.598 | 2.33 | 5.04 | 1.56 | 0.64 |
| TCTTGTAGATCAGCAGGTTAAGATAGCTGGCCAA | -0.0544 | -0.0434 | -0.135 | 0.631 | 0.48 | 0.172 | -0.238 | -0.295 |
| CCGACTGGGGCAGAAAGGTAACCATACCATCCGG | 0.454 | 0.234 | 0.586 | -1.12 | 0.166 | 0.0799 | -0.606 | -0.291 |
| AGTCAAAGTTCAGGACGAGGTAACGCAAAGCACG | 3.22 | 4.76 | 4.54 | 2.81 | 3.06 | 3.75 | 1.73 | 1.73 |
| AATACAGGGTCACCAGGCCAGAGTAGGTACGAAT | 3.63 | 6.17 | 6.17 | 2.62 | 7.47 | 3.85 | 1.88 | 2.7 |
| CCTACTGGGCCCAAGGTCATTGATTCCAATGCTC | 3.52 | 2.64 | 2.42 | 0.382 | 2.82 | 3.22 | 2.76 | 2.48 |
| CGTCCAAGGTAAAGGTCAGTGAAAGAGACTCGAA | 4.43 | 4.58 | 5.49 | 0.687 | 4.48 | 3.2 | 0.7 | 0.765 |
| AATACAGGGTCATCGTAGGCCTGAGTACGCACAG | 3.36 | 5.59 | 4.89 | 3.34 | 6.77 | 4.2 | 1.25 | 3.73 |
| AGAACGAGGGCACGCTGACTTGATAGCAGAGTAG | 1.15 | 1.84 | 1.95 | 1.66 | 1.34 | 1.76 | -0.184 | 0.649 |
| TCTATTAGTTGCTTAGGGCAACCGAAACAGCGGA | 0.716 | 0.433 | 0.547 | 1.23 | 0.549 | 0.996 | 0.379 | 0.236 |
| CGTGCAAGGTCAAGGTCAGTGAAAGAGACTCGAA | 5 | 6.85 | 7.64 | 3.8 | 6.7 | 4.26 | 3.18 | 3.35 |
| CATACAGGCTCAGCTAGGCCAGAGTAGGGACGGC | -0.642 | -0.268 | 0.0433 | -0.877 | -0.366 | -0.349 | -0.416 | -0.751 |
| TCTACTAGTTGATTAGGGCAACCGAAACAGCGGA | 0.379 | 0.164 | 0.225 | 0.346 | 0.0714 | 0.604 | -0.104 | -0.302 |
| ATCAAAAGGTCGTGAGGTGAGTATACAGAAAGGC | 3.41 | 4.87 | 4.4 | 1.25 | 5.51 | 3.49 | 1.89 | 1.49 |
| ACTAGTCGGTCAGCTGAGGTCACACACAATTCGG | 4.94 | 4.99 | 5.76 | 1.43 | 4.35 | 5.27 | 5.28 | 3.97 |
| TATACAGGGTCAAAGGCGAGAGTACGAATGTCGA | 3.17 | 5.39 | 5.04 | 2.92 | 6.67 | 3.42 | 0.888 | 3.09 |
| ACTAGCAGTCCAAGTTTGGGTCACTCAAACAAAG | 1.97 | 0.986 | 0.834 | 0.395 | 0.691 | 2.16 | 1.07 | 0.0671 |
| ATCGTAAGGTCGAAGGTGAGTATACCCACCCGAA | 1.59 | 2.97 | 2.44 | 1.58 | 3.4 | 2.98 | 1.59 | 0.909 |
| ACTAGTTGGTCAGCTGAGGTCACACATAATTCGG | 4.45 | 4.1 | 4.13 | 1.13 | 3.93 | 4.88 | 5.2 | 3.19 |
| GCTAACAGGCCATTTGGGTCACTCAATGACGGGC | 2.13 | 1.1 | 1.63 | 0.69 | 1.06 | 2.13 | 0.884 | 0.601 |
| ATATGTAGGTTATCAGGTCATTCAGTTTGCGCAT | 3.6 | 3.19 | 2.93 | 1.91 | 3.12 | 3.72 | 3.81 | 3.81 |
| AGTCAAAGTTCAGGACGAGGTAACGTATAGCACG | 3.26 | 4.94 | 4.94 | 3.22 | 3.15 | 3.88 | 1.73 | 2.37 |
| ATCGAAAGGTCGTGAGGTGAGTATCCAGAAAGGC | 2.99 | 4.59 | 3.92 | 1.15 | 5.24 | 3.28 | 1.55 | 0.852 |
| GCTAGCAGGCCATTCGGGTCACTCAATGACGGGC | 2.3 | 1.85 | 1.92 | 0.641 | 1.81 | 3.09 | 1.75 | 1.2 |
| CCGACTGGGGCATAAGGTTATCATAAGCCAGCCC | 1.53 | 1.8 | 0.973 | -0.174 | 1.14 | 1.78 | 0.629 | 0.13 |
| GCAGACAGGTGAACCGCAGGTAACTCAGGGTGGC | 0.366 | 1.37 | 0.342 | -0.635 | 1.54 | 1.76 | -0.376 | -0.237 |
| CAAACTAGGTAAAGGTCAAAGTCGGTTTGTGCCA | 4.92 | 6.24 | 5.71 | 2.3 | 6.98 | 3.87 | 1.05 | 2.8 |
